# Source: the OligoGym collection
# Biological target: TACR1
# Experiment: pooled miR-30 sensor sort-seq; sequence = guide strand
# Details: shRNA
# Further: reference of the scale not given here.
row,Sequence,sensor-assay potency score (higher = more potent)
1,TTCTCATAAATCTTGTTCGGAT,-0.905
2,TCGATCATGCACACGACTCTGC,0.106
3,TTGAGTAGTAGCCCTGGGGGAA,-0.65
4,TAGAACAGGCCGTAGTACCATT,-1.05
5,TTCGTCACTGTCCTCATTCTTT,-0.603
6,TAGATCAGCACAGTCACACAGA,-0.182
7,TGGTCTTGGAGTCACTTCGTGA,-1.54
8,TGACTTTGTACACACTGCCCTG,-1.2
9,TCGTTGTGGACAGCATAGGTGA,-1.11
10,TAGTTCGTCACTGTCCTCATTC,-0.77
11,TAGGTGAAGTTCACCACTGTAT,-0.204
12,TTTCTCATAAATCTTGTTCGGA,0.392

# Biological target: TAF3
# Experiment: as above
# Details: shRNA
row,Sequence,sensor-assay potency score (higher = more potent)
1,AATAACACAACATCTAGCGTGT,0.896
2,TAACACAACATCTAGCGTGTCC,0.323
3,TTCTTGAGAAGACACAATGGGT,-1.17
4,TAAACTTGTAGGGATCTGCCTC,0.187
5,TTTGGGAGTAGTACACTCCGGG,0.0818
6,TTCAGCTTCAGGACTATCCAGT,-0.217
7,TTGATTTTAAACTTGTAGGGAT,0.554
8,TTTATCTGCTACCACAGCCTTT,-0.868
9,TTTCACTTTATCCTTCTCCTTA,0.0178
